Source: PubChem
Cruzain noTriton = qHTS Assay for Promiscuous and Specific Inhibitors of Cruzain (without detergent). Cruzipain (Trypanosoma cruzi), P25779. purified cruzain, Z-FR-AMC fluorescence, no detergent. Potency, µM, most hits filed as inhibitors. hit rate 2.3% among 200,000. AID 1476, 2009; also: nearly all actives have a fitted effect of over 40% in size
Target sequence (P25779 123-467 limits assumed): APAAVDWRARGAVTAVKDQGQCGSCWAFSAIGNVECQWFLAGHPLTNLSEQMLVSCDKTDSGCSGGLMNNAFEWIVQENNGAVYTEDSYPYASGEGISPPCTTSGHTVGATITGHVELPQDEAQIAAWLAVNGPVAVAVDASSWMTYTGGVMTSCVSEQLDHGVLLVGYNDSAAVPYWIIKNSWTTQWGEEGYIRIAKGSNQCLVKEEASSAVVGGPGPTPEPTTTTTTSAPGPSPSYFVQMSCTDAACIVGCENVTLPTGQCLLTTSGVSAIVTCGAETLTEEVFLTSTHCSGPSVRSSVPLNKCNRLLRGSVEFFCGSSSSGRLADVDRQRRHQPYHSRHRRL
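Detergent-free condition (0.00005% Triton X-100) in acetate buffer pH 5.5 with DTT. 1.5 nM enzyme and compound were pre-mixed 15 min, then 2 uM Z-FR-AMC substrate added; reaction progress from fluorescence change between first and third reads (60 s).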
Cruzain inh Det = qHTS Assay for Promiscuous and Specific Inhibitors of Cruzain (with detergent). Cruzipain (Trypanosoma cruzi), P25779. purified cruzain, Z-FR-AMC fluorescence, 0.01% Triton. Potency, µM, usual class: inhibitors. hit rate 0.43% among 200,000; also: nearly all actives have a fitted effect of over 40% in size
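Steps: dispense cruzain (1.5 nM final) in acetate buffer pH 5.5 with DTT and 0.01% Triton X-100; pin-transfer compounds; incubate 15 min RT; add Z-FR-AMC (2 uM final); read fluorescence every 30 s, using the 60 s intensity change.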
Papain counter = qHTS Assay for Inhibitors of Papain: Counterscreen for Cruzain Assay. shares compounds with Cruzain inh Det. purified papain, Z-FR-AMC fluorescence cleavage. Potency, µM, usual class: inhibitors. hit rate 41% among 410; also: nearly all actives have a fitted effect of over 35% in size
Target sequence (P00784 whole entry, looked up): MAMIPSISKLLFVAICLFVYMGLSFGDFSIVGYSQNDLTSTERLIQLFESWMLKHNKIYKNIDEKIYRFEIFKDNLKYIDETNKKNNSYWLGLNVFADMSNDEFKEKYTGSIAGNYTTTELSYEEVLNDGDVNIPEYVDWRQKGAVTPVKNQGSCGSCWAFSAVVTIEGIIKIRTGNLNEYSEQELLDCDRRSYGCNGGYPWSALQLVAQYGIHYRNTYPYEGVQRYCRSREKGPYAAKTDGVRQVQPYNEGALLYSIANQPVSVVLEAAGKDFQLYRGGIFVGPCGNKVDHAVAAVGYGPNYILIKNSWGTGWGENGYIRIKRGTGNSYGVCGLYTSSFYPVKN
Large screens that a line does not name were inactive (follow-up assays come after a bar, where shown); ! = not confirmed by another sample. Rows were chosen to be rich in hits. Some 2.6% of all compounds tested hit in one or more screens of this group. Calls follow the shape of the dose curve; as a rule, active = well fitted curve in the direction sought with a large enough effect; inconclusive = small, poorly fitted or top-dose-only effect, or another doubt; inactive = no such curve, though single readings can be large; an effect the other way counts as inactive or inconclusive.

O=C(NNc1nc(-c2ccccc2)cs1)c1ccccc1	Cruzain noTriton inconclusive
FC(F)Sc1ccc(N=C2NN=C(c3ccc4c(c3)OCCO4)CS2)cc1	Cruzain noTriton 3.2µM | Papain counter inactive
O=C(Nc1ccccc1)c1ccc2nc(-c3ccco3)c(-c3ccco3)nc2c1	Cruzain noTriton inconclusive, Cruzain inh Det inconclusive | Papain counter 13µM
CCOc1ccc(-c2csc(NC(=O)c3ccc(S(=O)(=O)N4CCc5ccccc5C4)cc3)n2)cc1	Cruzain noTriton 4µM | Papain counter inactive
CNC(=S)N1N=C(c2ccc(C)cc2)CC1c1ccc(OC)cc1 (stereo not given)	none
Cc1ccc(N2CCN(S(=O)(=O)c3ccc4oc(=O)c5ncn(C)c5c4c3)CC2)c(C)c1	none
CCc1ccc(NC(=O)CSc2nccn2C2CCCC2)cc1	none
CC1CN(c2oc(-c3cccs3)nc2C#N)CC(C)O1 (stereo not given)	Cruzain noTriton inconclusive, Cruzain inh Det 28.2µM | Papain counter 20µM
O=C1N/C(=N\N=C\c2cccnc2)SC1Cc1ccc(SC(F)F)cc1 (stereo not given)	none
O=S(=O)(c1ccc(-c2nnc(SCc3nnc(-c4ccccc4)o3)o2)cc1)N1CCCC1	Cruzain noTriton inconclusive
Cc1sc2ncnc(SCc3ccco3)c2c1C	none
Clc1ccc(CCNC(c2cccc(Cl)c2)c2nnc(-c3ccccc3)o2)cc1 (stereo not given)	none
C(=N\Nc1nc2ccccc2[nH]1)/c1cccs1	Cruzain noTriton inconclusive
CCOC(=O)Oc1ccc2c(=O)c(Oc3cccc(C)c3)coc2c1	none
CCN(c1ccccc1)c1nc(C#N)nc(N(CC)c2ccccc2)n1	none (no result: Cruzain noTriton, Cruzain inh Det) | Papain counter 3.2µM
O=C(Nc1ccc(N2CCCC2)cc1)c1ccc(Br)o1	Cruzain noTriton 7.9µM, Cruzain inh Det inconclusive | Papain counter inactive
CCN(c1ccccc1)c1nc(N)nc(C#N)n1	none (no result: Cruzain noTriton, Cruzain inh Det) | Papain counter 11µM
O=C1NC(=S)N/C1=C\c1cccc([N+](=O)[O-])c1	Cruzain noTriton inconclusive
CC1C(=O)CCC2[C@]1(C)CCC1[C@]2(C)CC[C@@]2(C)C3CC(C)(C)CC[C@]3(C)CC[C@@]12C (stereo not given in full)	none
COc1ccc(NC(=O)c2ccc3nc(-c4ccccc4)c(-c4ccccc4)nc3c2)c(OC)c1	none
Cc1c(Cl)cccc1NC(=O)CNS(=O)(=O)c1cccs1	none
N#Cc1nc(Nc2cccc(Br)c2)nc(NC2CCCC2)n1	none (no result: Cruzain noTriton, Cruzain inh Det) | Papain counter 1.26µM
Cc1ccccc1-c1noc(CSc2nc(-c3ccc(F)cc3)cc(=O)[nH]2)n1	none
CCc1ccccc1NC(=O)NC(CC)Cn1nnc2ccccc2c1=O (stereo not given)	none
Cn1c(SCC(=O)Nc2sc3c(c2C#N)CCC3)nnc1C1COc2ccccc2O1 (stereo not given)	none
COc1ccc(CNC(=O)c2cc3c(s2)-c2c(C)cccc2OC3)cc1	Cruzain noTriton inconclusive
COc1cc2c(cc1NC(=O)CSc1nccn1C)oc1ccccc12	none
COc1ccccc1CNC(=O)C(=O)NCC(c1ccco1)S(=O)(=O)c1cccs1 (stereo not given)	none
CCCC1(C(=O)OC)C=C2C(=C(C)C(=O)C2C)CN1 (stereo not given)	none
CCC1=Nc2cc(C(=O)NC3CCC(C)CC3)ccc2Sc2ccc(C)cc21 (stereo not given)	none
Cc1ccc2[nH]c(=O)c(CN(Cc3ccco3)Cc3nnnn3Cc3ccccc3)cc2c1	none (no result: Cruzain noTriton, Cruzain inh Det) | Papain counter inactive
CCc1ccc(-c2nc3c(=O)n(C)c(=O)nc-3n(CC)n2)cc1	none (no result: Cruzain noTriton, Cruzain inh Det) | Papain counter inactive
Cc1cccc(NC(=O)CSc2nc3c(oc4ccccc43)c(=O)n2-c2ccccc2)c1C	Cruzain noTriton inconclusive
O=C1C(Cl)=C(Cl)C(=O)C(Cl)=C1Cl	none
N#Cc1nc(-c2cccs2)oc1N1CCOCC1	Cruzain noTriton inconclusive, Cruzain inh Det 25.1µM | Papain counter 15.8µM
O=C(COC(=O)c1ccc(-c2ccc([N+](=O)[O-])cc2)o1)NC(=O)NC1CCCCC1	Cruzain noTriton inconclusive
COc1ccc(OCC(=O)Nc2ccc(-c3nc4cc(C)c(C)cc4o3)cc2)cc1	none
Cc1ccc(NC(=O)/C=C/c2ccc3c(c2)OCO3)cc1S(=O)(=O)N1CCOCC1	Cruzain noTriton 20µM, Cruzain inh Det 13µM | Papain counter inactive
COCCn1c(CNC(=O)c2cccc(C)c2)nc2cccnc21	none
Cc1ccc(S(=O)(=O)N2Cc3ccccc3CC2C(=O)Nc2ccc3c(c2)OCO3)cc1 (stereo not given)	Cruzain noTriton inconclusive
Cc1ccc(Cn2c(CCNC(=O)c3cccc(C)c3)nc3ccccc32)cc1	Cruzain inh Det 5µM | Papain counter inactive
CCC(C)NC(=O)c1ccc2nc(-c3ccco3)c(-c3ccco3)nc2c1 (stereo not given)	none (no result: Cruzain noTriton, Cruzain inh Det) | Papain counter 16µM
CCc1ccc(-c2cc(C)no2)cc1S(=O)(=O)NCc1ccc(OC)cc1	none
CCCN(CCC)c1nc(N)nc(C#N)n1	none (no result: Cruzain noTriton, Cruzain inh Det) | Papain counter 2µM
COc1ccccc1NC(=O)CSc1oc(-c2ccc(F)cc2)nc1S(=O)(=O)c1ccc(Br)cc1	none
CCc1nnc(SCC(=O)N(CC)c2ccccc2)c2cc3oc(C)cc3n12	none
Cc1ccc(C(=O)NC(=S)N2CCN(c3ccc([N+](=O)[O-])cc3)CC2)cc1	none
CC(C)OC(=O)[C@@H]1CC[C@H](C)[C@@H](CCC[C@@H]2C[C@@H](O)C[C@H](CC#N)O2)O1	none
O=C(CNC(=O)C1CCCCC1)OCc1ccccc1	none (no result: Cruzain noTriton, Cruzain inh Det) | Papain counter inactive
Cc1nc(Nc2ccc(Cl)cc2Cl)sc1C(=O)Nc1ccccc1	none
COc1ccc(Br)cc1CNC(=O)C1CCN(c2nnc(-n3cccc3CNc3ccc(C)cc3)s2)CC1	Cruzain noTriton 32µM
CCCCn1c(=O)c(C(=O)c2ccccc2)nc2ccccc21	none
CCCCOc1cccc(C(=O)N(Cc2ccc(N(C)C)cc2)C2CCS(=O)(=O)C2)c1 (stereo not given)	none
Cc1cc(OCCn2c(CCNC(=O)C3CCCCC3)nc3ccccc32)ccc1Cl	Cruzain inh Det 2.5µM | Papain counter inactive
CCOC(=O)Cn1c(=O)n(C2CCCCC2)c2nc(-c3ccccc3Cl)nc(C(N)=O)c21	none
CCOC(=O)c1cc(-c2ccccc2)sc1NC(=O)CC(C)C	none
CCOC(=O)c1ccc(NC(=O)c2c(NCc3sccc3C)sc3c2CCCCC3)cc1	none
CCOc1cccc(C2c3c(oc4ccc(F)cc4c3=O)C(=O)N2CCOC)c1 (stereo not given)	none
C=C(C)CN(CC)c1nc(N)c2c(N)nc3c(c2c1C#N)CC(=O)N3C12CC3CC(CC(C3)C1)C2	Cruzain noTriton 4µM
COc1ccc(NC(=O)c2oc3ccccc3c2NC(=O)c2cc(C)cc(C)c2)c(OC)c1	none
Nc1nnc(-c2ccc(F)cc2)s1	none
O=C(NC(=S)Nc1ccc(N2CCOCC2)c(Cl)c1)c1cncc(Br)c1	none
Nc1nc2ncc(=O)[nH]c2c(=O)[nH]1	none
CCOc1ccc(S(=O)(=O)Nc2ccccc2C(=O)NCc2ccco2)cc1	none
O=C(CSc1ccccn1)c1ccc2c(c1)OCO2	none
O=C(NC1CCCCC1)C(c1ccc(F)cc1)N(C(=O)Cc1ccsc1)c1ccc(F)cc1 (stereo not given)	none
COc1ccc(C(=O)Nc2nnc(S(=O)(=O)N(C)c3ccc(Cl)cc3)s2)cc1OC	Cruzain noTriton inconclusive
O=C(N/N=C/c1cn(-c2ccccc2)nc1-c1ccccc1)c1ccco1	none
Cc1ccc2[nH]c(=O)c(CN(Cc3ccccc3)Cc3nnnn3Cc3ccccc3)cc2c1	none (no result: Cruzain noTriton, Cruzain inh Det) | Papain counter inactive
CN1/C(=C\C(=O)c2cccs2)C(C)(C)c2ccccc21	none
